# From PubChem BioAssay (NCI)
# About 79,000 compounds went through this panel and 15% of them were active in at least one assay; those are over-represented in the sample as a whole. Activity calls are given as the source filed them. No stated cut-off is given here; in the data, active means growth inhibition above about 70%; inactive means the rest.
# Assay: NCI Yeast Anticancer Drug Screen. Data for the mec2-1 strain (AID 157)
# Conditions: S. cerevisiae mec2-1 strain, at 50.0 µM, hits give high values
# In short: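 Yeast mec2-1 mutant treated with compound. Readout: growth inhibition vs vehicle controls.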
row,SMILES,growth inhibition
1,O=C(O)C1C(C2c3ccc(O)cc3Oc3cc(O)ccc32)C2(Cl)C(Cl)=C(Cl)C1(Cl)C2(Cl)Cl (stereo not given),94.4% (active)
2,C1=CC2=CC=CC3c4nc5ccc6ccccc6c5nc4C(=C1)C23 (stereo not given),-9.3% (inactive)
3,O=C1c2c(c3c4ccccc4[nH]c3c3[nH]c4ccccc4c23)C(=O)N1Cc1ccccc1,-5.95% (inactive)
4,CC(C)(CC1(C)NC(=O)NC1=O)OCc1ccccc1 (stereo not given),-30.1% (inactive)
5,NC(=O)N/N=C/c1cccc([N+](=O)[O-])c1,27.8% (inactive)
6,O=C(CN=C(CN(c1ccccc1)c1ccccc1)Oc1c(Cl)cc(Cl)cc1Cl)N1c2ccccc2Sc2ccccc21,-10.8% (inactive)
7,N#C/C(=C\N1CC(=O)NC1=S)c1nc2ccccc2s1,8.45% (inactive)
8,CC1=C(c2cc(C(=O)Nc3cc(C)ccc3C)nc(N)n2)Sc2ccccc2N1,-10.8% (inactive)
9,CC(=O)OC/C=C(C)/C=C/C=C(C)/C=C/C1=C(C)CCCC1(C)C,-34% (inactive)
10,CCN(C(=S)Nc1cccc2ccccc12)c1ccccc1,-11.3% (inactive)
11,Cc1ccc(C)c2c1CCc1cc3ccccc3nc1-2,-7.5% (inactive)
12,CN=Cc1c(O)ccc2ccccc12.[Cu+2],7.6% (inactive)
13,Cc1[nH]c(C)c2ccc(=O)ccc12,-8.35% (inactive)
14,O=C1C2C(Cl)C(Cl)C(Cl)C(Cl)C2C(=O)N1NC1CCC([N+](=O)[O-])CC1[N+](=O)[O-] (stereo not given),-16.4% (inactive)
15,CC(=O)NC1C(OC(C)C(=O)NC(C(=O)NC(CCC(=O)NCCCNC2c3ccccc3Nc3cccc([N+](=O)[O-])c32)C(N)=O)C(C)C)C(O)C(CO)OC1(C)OCc1ccccc1 (stereo not given),-20.4% (inactive)
16,CCSc1n[nH]c(=O)nc1SC,-3.25% (inactive)
17,CC(C)CCOC(=O)C1C(=O)CC(c2ccccc2)C1c1ccccc1 (stereo not given),3.5% (inactive)
18,CCCOC(=O)COc1ccccc1,5.7% (inactive)
19,Cn1c(-c2ccc(/C=N/N=C(N)N)cc2)c[n+]2ccccc12,4.3% (inactive)
20,CC1(C)CCCCC1/C=C/C(CC(O)(C(F)(F)F)C(F)(F)F)=N\Nc1ccc([N+](=O)[O-])cc1[N+](=O)[O-] (stereo not given),9.1% (inactive)

row,SMILES,growth inhibition
1,CCOC(=O)Nc1ccc(Cl)cc1Cl,-8.2% (inactive)
2,COC(=O)COc1ccccc1[N+](=O)[O-],2.55% (inactive)
3,CCCCOB(OCCCC)Oc1c(C(C)(C)C)cccc1C(C)(C)C,-4.6% (inactive)
4,N#CCCN(CCC#N)c1nc(-c2ccccc2)nc(N(CCC#N)CCC#N)n1,-16.6% (inactive)
5,COC1OC(=O)c2cccc3cccc1c23 (stereo not given),-14.8% (inactive)
6,CC(O)C(=O)OCCOCCOC(=O)C(C)O (stereo not given),4.1% (inactive)
7,Cc1ccc(S(=O)(=O)OC(c2ccccc2)C(F)(F)F)cc1 (stereo not given),-15.6% (inactive)
8,COc1cccc(C[n+]2cc([O-])on2)c1,26.1% (inactive)
9,COc1ccc(-c2cc(-c3ccccc3)c(-c3ccccc3)nn2)cc1CN1CCOCC1,-29.2% (inactive)
10,CC(C)C[C@H](NC(=O)[C@H](CCc1ccccc1)NC(=O)c1ccc2ccccc2n1)B(O)O,64.7% (inactive)
11,Cc1ccc(C)c(OC(=O)NC2CCCCC2)c1,-15.1% (inactive)
12,CC(O)C(O)C(O)C(=O)C=O (stereo not given),29.1% (inactive)
13,O=c1[nH]c(Nc2ccccc2)nc2c1ncn2CC(O)CSCCO (stereo not given),13.2% (inactive)
14,Cc1cc2ccccc2c[n+]1CC(=O)CC([O-])(C(F)(F)F)C(F)(F)F,3.25% (inactive)
15,O=[N+]([O-])c1ccc(CCCc2ccc([N+](=O)[O-])cc2)cc1,7.35% (inactive)
16,CCOc1ccc(/C=C(\NC(=O)c2ccccc2)C(=O)Nc2ccccc2)cc1OC,-12.6% (inactive)
17,O=C(NC1COB(c2cccc([N+](=O)[O-])c2)OC1c1ccc([N+](=O)[O-])cc1)C(Cl)Cl (stereo not given),27.9% (inactive)
18,c1ccc2c(c1)CCc1cc3cc4c(nc3nc1-2)-c1ccccc1CC4,-15.8% (inactive)
19,CCOC(=O)c1ccc2c3c(ccc([N+](=O)[O-])c13)CC2,-6.25% (inactive)
20,Brc1ccccc1-c1nnc(-c2cccc3ccccc23)o1,-59.9% (inactive)
